We go through 40 molecules from PubChem BioAssay (EPA / NIEHS).

Inconclusive results are not listed. Activity calls are given as the source filed them. How the source made its calls: active means hit-call score of the fitted dose curve at least 0.9, where 1 is the maximum; inconclusive means response in the unintended direction; inactive means score below 0.9.

Read-out in the test: Cytochrome P450 2B6 (Homo sapiens) (UniProt P20813)
The test is described as follows: CLD_CYP2B6_6hr: CellzDirect (CLD) Gene Expression Assay for xenobiotic metabolism (CYP2B6) at 6 hours (AID 2283677).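 Further: actives raise CYP2B6 transcript above DMSO baseline so AC50 marks an inducer.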 How it is done:
CLD_6hr is a cell-based, multiplexed-readout assay that uses hepatocyte, a human liver primary cell, with measurements taken at 6 hours after chemical dosing in a 96-well plate.CLD_CYP2B6_6hr is one of 16 assay component(s) measured or calculated from the CLD_6hr assay. It is designed to make measurements of mRNA induction, a form of inducible reporter, as detected with chemiluminescence signals by Quantitative Nuclease Protection Assay (qNPA) technology.Data from the assay component CLD_CYP2B6_6hr was analyzed at the endpoint, CLD_CYP2B6_6hr, in the positive analysis fitting direction relative to DMSO as the negative control and baseline of activity. Using a type of inducible reporter, gain-of-signal activity can be used to understand changes in the reporter gene as they relate to the gene CYP2B6. Furthermore, this assay endpoint can be referred to as a primary readout. To generalize the intended target to other relatable targets, this assay endpoint is annotated to the cyp intended target family, where subfamily is xenobiotic metabolism.
Human hepatocyte cultures were treated daily for two consecutive days with fresh dosing solutions containing appropriate concentrations of the 320 ToxCast chemicals (chemical identities were blinded to CellzDirect and other ToxCast collaborators), vehicle control (0.2% DMSO), and positive control inducers as summarized in Table 1. Due to the large number of treatment groups and chemicals examined, the ToxCast chemicals were divided into two groups (spanning two independent cultures of hepatocytes from separate donor preparations (Hu778: ToxCast plates 1 and 2; Hu776: ToxCast plates 3 and 4). Each preparation of human hepatocyte cultures was treated with respective vehicle control, medium only control, set of six positive controls/reference chemicals for the five hepatic receptor pathways, and a subset of eight of the ToxCast chemicals (indoxacarb, pyrithiobac-sodium, norflurazon, cyhalofop-butyl, methomyl, thiram, acetochlor, and propiconazole). These replicate data, coupled with internal replicates designed within the blinded ToxCast chemical library, provided additional data to evaluate interindividual differences between hepatocyte preparations and their potential impact on chemical profiles.Cell morphology and integrity were evaluated using phase-contrast microscopy as an indicator of hepatocyte cell health (Tyson & Green, 1987). Cultures for each treatment group (i.e., media, vehicle [0.2% DMSO], positive control inducers [multiple concentrations], and the ToxCast chemicals [multiple concentrations]) were observed and cell morphology was assessed relative to vehicle control cultures at each harvest time point (0, 6, 24, or 48 h). […] Images were evaluated at the conclusion of the study to assess changes in cell integrity and account for the effects of chemical exposure on uncharacteristic changes in concentration-dependent gene expression profiles. The results from these determinations of apparent cytotoxicity were annotated (yes/no) alongside the corresponding qNPA data for reference.At the conclusion of each treatment period, hepatocyte cultures (96-well) were washed with 1 volume of HBSS, lysed by addition of 25 ul ArrayPlate lysis buffer (HTG, Tucson, AZ), and 70 ul/well of Denaturation Oil, denatured by incubation at 95C for 10 min, and frozen at approximately -70C until analysis by nuclease protection assay (qNPA) (Roberts et al., 2007). For qNPA analysis, cell lysates were thawed at 50C for approximately 30 min, qNPA probes were added, and samples were incubated at 95C for 10 min to begin the detection process by denaturing the target RNA, dissociating the duplexes and secondary structure hybridization. At the conclusion of the hybridization period, S1 nuclease reagent was added to each sample to digest all nonprotected nucleotides at 50C for 60-90 min. […]
Take `C[C@H]1[C@H](c2ccc(Cl)cc2)SC(=O)N1C(=O)NC1CCCCC1`: the AC50 (in general, the concentration at which the activity in the assay is half-maximal) was 3.09 µM (active).
Turning to `CCOCN(C(=O)CCl)c1c(C)cccc1CC`, the AC50 was 1.66 µM (active).
Turning to `O=C(O)CCCOc1ccc(Cl)cc1Cl`, the molecule was classed as inactive.
The same measure, in the same setting: the result for `O=S(=O)(O)C(F)(F)C(F)(F)C(F)(F)C(F)(F)C(F)(F)C(F)(F)C(F)(F)C(F)(F)F` reads “inactive”.
Same read-out and setting: in the case of `Oc1cc(Cl)ccc1Oc1ccc(Cl)cc1Cl` it was “inactive”.
For `C#CCN1C(=O)COc2cc(F)c(N3C(=O)C4=C(CCCC4)C3=O)cc21`, the AC50 was 0.301 µM (active).
In the case of `CCOc1nc(NC)nc(NC(=O)NS(=O)(=O)c2ccccc2C(=O)OC)n1`, the result was inactive.
As to `O=C(O)COc1ccc(Cl)cc1Cl`, the AC50 is 0.0448 µM (active).
Same read-out and setting: the result for `CC(C)N(C(=O)COc1nnc(C(F)(F)F)s1)c1ccc(F)cc1` reads 14.7 µM (active).
Same read-out and setting: the result for `COP(=S)(OC)Oc1ccc(SC)c(C)c1` reads 4.74 µM (active); that for `ClC1C(Cl)C(Cl)C(Cl)C(Cl)C1Cl` (stereo not given), 1.43 µM (active).
Still for that read-out and setting: the result for `O=[N+]([O-])c1c(Cl)c(Cl)c(Cl)c(Cl)c1Cl` reads 20 µM (active).
`OCCOc1ccccc1`: the outcome was inactive.
Turning to `CC(C)(C)C(O)C(Oc1ccc(Cl)cc1)n1cncn1` (stereo not given), the AC50 was 0.656 µM (active).
Take `O=C(NC(=O)c1c(F)cccc1F)Nc1ccc(OC(F)(F)C(F)OC(F)(F)F)c(Cl)c1` (stereo not given): the result was inactive.
Consider `CCC(C)(NC(=O)c1cc(Cl)c(C)c(Cl)c1)C(=O)CCl` (stereo not given), for which the AC50 is 3.17 µM (active).
Take `CCN(CC)C(=O)SCc1ccc(Cl)cc1`: the AC50 was 1.84 µM (active).
Turning to `Cc1[nH]c(=O)n(C(C)(C)C)c(=O)c1Cl`, the molecule was called inactive.
For `COC(=O)c1ccccc1S(=O)(=O)NC(=O)N(C)c1nc(C)nc(OC)n1`, the outcome was inactive.
Still for that read-out and setting: in the case of `CN1CSC(=S)N(C)C1` it was “inactive”.
With `CCc1ccc(C(=O)NN(C(=O)c2cc(C)cc(C)c2)C(C)(C)C)cc1`, the AC50 is 2.09 µM (active).
Same read-out and setting: in the case of `CCS(=O)(=O)c1cccnc1S(=O)(=O)NC(=O)Nc1nc(OC)cc(OC)n1` it was 11.3 µM (active).
On to `CNC(=O)/C=C(\C)OP(=O)(OC)OC`, for which the molecule was called inactive.
The same measure, in the same setting: the result for `O=[N+]([O-])/N=C1\NCCN1Cc1ccc(Cl)nc1` reads “inactive”.
Take `Clc1ccccc1-c1nnc(-c2ccccc2Cl)nn1`: the AC50 is 0.0004 µM (active).
The same measure, in the same setting: the result for `CCCN(CCOc1c(Cl)cc(Cl)cc1Cl)C(=O)n1ccnc1` reads 0.702 µM (active); that for `CCCN(CCC)c1c([N+](=O)[O-])cc(C(F)(F)F)cc1[N+](=O)[O-]`, 1.27 µM (active).
Still for that read-out and setting: in the case of `N#Cc1c(Cl)c(Cl)c(Cl)c(C#N)c1Cl` it was 20 µM (active); in that of `CNC(=O)Oc1ccccc1OC(C)C`, 3.21 µM (active).
As for `Cc1cc(C)nc(NC(=O)NS(=O)(=O)c2ccccc2C(=O)OC2COC2)n1`, the outcome was inactive.
`COc1nn(CSP(=S)(OC)OC)c(=O)s1`: the concentration at half-maximal activity (AC50) was 2.94 µM (active).
Take `CCC(C)(C)C(=O)OC1=C(c2ccc(Cl)cc2Cl)C(=O)OC12CCCCC2`: the call was inactive.
Turning to `CCC(C)Nc1c([N+](=O)[O-])cc(C(C)(C)C)cc1[N+](=O)[O-]` (stereo not given), the AC50 is 1.53 µM (active).
On to `COC(=O)c1ccccc1S(=O)(=O)NC(=O)Nc1nc(C)nc(OC)n1`, for which the molecule was classed as inactive.
`COc1cc(OC)nc(NC(=O)NS(=O)(=O)c2cc(NC=O)ccc2C(=O)N(C)C)n1`: the outcome was inactive.
As for `CC(C)OC(=O)Nc1cccc(Cl)c1`, the AC50 was 6.86 µM (active).
As to `O=C(O)C(F)(F)C(F)(F)C(F)(F)C(F)(F)C(F)(F)C(F)(F)C(F)(F)F`, the molecule was classed as inactive.
For the molecule `CC1(c2ccc(Oc3ccccc3)cc2)OC(=O)N(Nc2ccccc2)C1=O` (stereo not given), the AC50 was 1.88 µM (active).
For the molecule `CNC(=O)Oc1cccc(N=CN(C)C)c1`, the result was inactive.
Turning to `CNC(=O)CSP(=S)(OC)OC`, the AC50 is 3.11 µM (active).
